NS1 inh: inhibitors of influenza NS1 protein function | Potency, µM (highest dose often 46.1 µM) | 270,000 compounds, 0.4% hits; calls by dose curve; note: actives are rising curves; nearly all actives have a fitted effect of over 50% in size
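Recovery from NS1-induced slow growth read by OD600 in budding yeast switched to galactose assay medium (pH 6.0, -URA) at 1:100 dilution. Compound 23 nl per well; the matching strain lacking NS1 serves as control.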
Vaccinia mCherry: vaccinia inhibition (mCherry reporter); Vaccinia virus mCherry reporter infection, fluorescence; Potency, µM (series often up to 36.5 µM), usual class: inhibitors; 310,000 compounds, 0.63% hits; calls by dose curve; tested in A549 cells; note: nearly all actives have a fitted effect of over 35% in size
Pf growth 48h: P. falciparum growth inhibition at 48 hours (one generation) | Potency, µM (top dose mostly 28.7 µM), usual class: inhibitors | 310,000 compounds, 5.9% hits | P. falciparum luciferase growth in erythrocytes, 48 h
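Luciferase-expressing parasites in RBCs, 2% Hct / 0.1% parasitemia final; RPMI 1640 + 0.5% Albumax; 37 C, 5% CO2, one generation; luminescence read-out, lower signal = inhibition.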
VACV Venus inh: vaccinia inhibition (Venus reporter); Vaccinia virus Venus reporter expression, fluorescence; Potency, µM (doses to about 36.5 µM), usual class: inhibitors; 330,000 compounds, 0.46% hits; AID 720580; calls by dose curve; tested in A549 cells; note: nearly all actives have a fitted effect of over 30% in size
Pf growth 96h: P. falciparum growth inhibition at 96 hour, primary screen for plastid delayed-death inhibitors. P. falciparum luciferase reporter growth, 96 h. Potency, µM (doses to about 28.7 µM), usual class: inhibitors. 320,000 compounds, 6.9% hits. AID 504834
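Readout is luminescence from an integrated firefly luciferase in P. falciparum. Red cells, 2% hematocrit and 0.05% parasitemia final, were cultured with compound through two parasite generations (96 hours) at 37 C, 5% CO2.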
HCV inh: inhibitors of hepatitis C virus infection; Huh7.5.1 HCVcc-Cre infection, luciferase reporter, 44 h; Potency, µM (series often up to 41.8 µM), hits mostly inhibitors; 340,000 compounds, 3.4% hits; AID 651820
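Infectious HCV cell culture screen: compound-treated cells (1,000/well, pre-plated 4 h) are infected with HCVcc-Cre at roughly 0.5 moi and grown 44 h. Infection is quantified by luciferase signal after 15 min substrate incubation at room temperature.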
Hits are given with their value; [ ] = another dose, or the depositor's remark. Sampled rows, rich in hits. Any-hit rate of the full collection: about 11%. Unless noted, calls come from the whole dose curve; as a rule, active = well fitted inhibition curve with a large enough effect; inconclusive = small, poorly fitted or top-dose-only effect, or another doubt; inactive = no such curve, though single readings can be large or run the other way.

Results for O=C1CCCN1CC1CCCN(Cc2nc(COc3ccccc3)no2)C1 (stereo not drawn) ?
NS1 inh: inactive; Vaccinia mCherry: inactive; Pf growth 48h: inactive; VACV Venus inh: inactive; Pf growth 96h: 15µM; HCV inh: inactive

Results for COc1cccc(NC(=O)CCN2C(=O)c3ccccc3Sc3ncccc32)c1 ?
NS1 inh: inactive; Vaccinia mCherry: inactive[7.34 µM]; Pf growth 48h: inactive; VACV Venus inh: inactive[7.34 µM]; Pf growth 96h: 2.9µM; HCV inh: inactive

Results for COc1cnc(-c2ccccn2)nc1NC(C)C ?
Vaccinia mCherry: 4.47µM; Pf growth 48h: 14.7µM; VACV Venus inh: inconclusive; Pf growth 96h: inconclusive; HCV inh: inconclusive

What do the screens show for `O=S1(=O)c2ccccc2Nc2ccccc21`?
NS1 inh: inactive; Vaccinia mCherry: inactive; Pf growth 48h: inactive; VACV Venus inh: inactive; Pf growth 96h: inconclusive; HCV inh: inactive

How did S=C(NCc1ccccc1)N1CCn2cccc2C1c1ccncc1 (stereo not drawn) do in these assays?
Vaccinia mCherry: inactive; Pf growth 48h: inactive; VACV Venus inh: inactive; Pf growth 96h: inconclusive; HCV inh: inactive

What do the screens show for `CC(OC(=O)Cc1coc2cc3c(cc12)CCC3)C(=O)NCc1ccc2c(c1)OCO2` (stereo not drawn)?
NS1 inh: inactive; Pf growth 48h: inactive; VACV Venus inh: inactive; HCV inh: inactive

What do the screens show for `O=C(CSc1nc(SCC(=O)NCc2ccccc2)n(-c2ccccc2)n1)NCc1ccccc1`?
NS1 inh: inactive; Pf growth 96h: 9.28µM; HCV inh: inconclusive

Results for COc1cc([C@H]2[C@@H]3CCCC[C@]3(O)CCN2CC(=O)Nc2ccc(C)cc2C)ccc1O ?
NS1 inh: inactive; Vaccinia mCherry: inactive; Pf growth 48h: inconclusive; VACV Venus inh: inactive; Pf growth 96h: inconclusive; HCV inh: inactive

Results for CC1(C)CC(=O)C2=C(C1)NC(=O)NC2c1ccc([N+](=O)[O-])cc1 (stereo not drawn) ?
NS1 inh: inactive; Vaccinia mCherry: inactive; Pf growth 48h: inactive; VACV Venus inh: inactive; Pf growth 96h: inactive; HCV inh: inactive

How did O=C(NCc1ccc2c(c1)OCO2)C1CCN(S(=O)(=O)N2CCCCC2)CC1 do in these assays?
NS1 inh: inactive; Vaccinia mCherry: inactive; Pf growth 48h: inactive; VACV Venus inh: inactive; Pf growth 96h: inactive; HCV inh: inactive

What do the screens show for `COc1ccc(-c2cc(OC)c3c(C)oc(C)c3c(=O)c2)cc1OC`?
NS1 inh: inactive; Vaccinia mCherry: inactive; Pf growth 48h: 4.7µM; VACV Venus inh: inactive; Pf growth 96h: inactive; HCV inh: inconclusive

How did O=C(CNC(=O)c1ccccc1Br)N/N=C/c1cc(Br)ccc1O do in these assays?
Pf growth 48h: inconclusive; Pf growth 96h: inactive; HCV inh: inconclusive

Results for CCCCN(CCCC)C(=O)c1cc(Cl)ccc1[N+](=O)[O-] ?
NS1 inh: inactive; Vaccinia mCherry: inactive; Pf growth 48h: inactive; VACV Venus inh: inactive; Pf growth 96h: inactive; HCV inh: inactive

What do the screens show for `CCOCCOC(=O)c1[nH]c2c(c1C)C(=O)CC(c1cc(OC)c(OC)c(OC)c1)C2` (stereo not drawn)?
NS1 inh: inactive; Vaccinia mCherry: inactive; VACV Venus inh: inactive; Pf growth 96h: inconclusive; HCV inh: 5µM

How did COc1ccc(NC(=O)Cn2nnc(-c3ccccc3)c2COc2ccc3ccccc3c2)cn1 do in these assays?
Vaccinia mCherry: inactive; VACV Venus inh: inactive

How did Cc1ccccc1C(=O)NC1CC2CCCC(C1)N2Cc1ccccc1 (stereo not drawn) do in these assays?
NS1 inh: inactive; Pf growth 48h: inactive; Pf growth 96h: inconclusive; HCV inh: inactive

What do the screens show for `CCN(CC)CCOc1c(Br)ccc2c1sc1nc3n(c(=O)c12)CCC3`?
NS1 inh: inactive; Vaccinia mCherry: inconclusive; Pf growth 48h: inconclusive; VACV Venus inh: inconclusive; Pf growth 96h: 13.1µM; HCV inh: inconclusive

What do the screens show for `Cc1ccccc1-n1c(-c2ccoc2)nc2ccccc2c1=O`?
NS1 inh: inactive; Vaccinia mCherry: inactive; Pf growth 48h: inactive; VACV Venus inh: inactive; Pf growth 96h: 4.1µM; HCV inh: inconclusive

How did N#C/C(=C/c1cn(-c2ccccc2)nc1-c1cccc(S(=O)(=O)N2CCOCC2)c1)C(=O)NCc1ccco1 do in these assays?
NS1 inh: inactive; Vaccinia mCherry: inactive; Pf growth 48h: inactive; VACV Venus inh: inconclusive; Pf growth 96h: inactive; HCV inh: inactive

What do the screens show for `CC(C)=CCCC(C)CN1CCC(O)CC1` (stereo not drawn)?
NS1 inh: inactive; Pf growth 48h: inactive; Pf growth 96h: inactive; HCV inh: inactive

How did Cc1ccc(OC(C)C(=O)N2CC(=O)Nc3ccccc32)cc1 (stereo not drawn) do in these assays?
NS1 inh: inactive; Vaccinia mCherry: inactive; Pf growth 48h: inactive; VACV Venus inh: inactive; Pf growth 96h: inactive; HCV inh: inactive

Results for Nc1nc(CSC(=S)N2CCN(c3ccccc3)CC2)nc(Nc2ccc(F)cc2)n1 ?
NS1 inh: inactive; Vaccinia mCherry: inconclusive; Pf growth 48h: inconclusive; VACV Venus inh: inactive; Pf growth 96h: 11.7µM; HCV inh: inconclusive

Results for O=c1[nH]c(NCc2ccccc2)nc2c1CCC2 ?
NS1 inh: inactive; Vaccinia mCherry: inactive; Pf growth 48h: inactive; VACV Venus inh: inactive; Pf growth 96h: 15µM; HCV inh: inactive

Results for O=C(COC(=O)c1cc(S(=O)(=O)N2CCCCC2)ccc1N1CCOCC1)c1ccc(Cl)cc1 ?
Vaccinia mCherry: inactive; Pf growth 48h: 12µM; VACV Venus inh: inactive; Pf growth 96h: 13µM; HCV inh: inconclusive

What do the screens show for `CCC(NC(=O)NNC(N)=S)(C(F)(F)F)C(F)(F)F`?
NS1 inh: inactive; Vaccinia mCherry: inconclusive; Pf growth 48h: inactive; VACV Venus inh: 28µM; Pf growth 96h: inactive; HCV inh: inactive

Results for COc1ccc(C)cc1NC(=O)Nc1ccccc1 ?
NS1 inh: inactive; VACV Venus inh: inactive; Pf growth 96h: inactive; HCV inh: 3.16µM

How did COc1ccccc1-n1c(SCC(=O)Nc2cccc(C)c2)nc2c(c1=O)SCC2 do in these assays?
NS1 inh: inactive; Vaccinia mCherry: inactive; VACV Venus inh: inactive; Pf growth 96h: 10.4µM; HCV inh: inconclusive

Results for CSc1nc(Sc2ccccc2)c2ccccc2n1 ?
NS1 inh: inactive; Vaccinia mCherry: inactive; Pf growth 48h: inactive; VACV Venus inh: inactive; Pf growth 96h: inactive; HCV inh: 4.5µM

What do the screens show for `COc1ccc(Nc2nnc(-c3ccccc3)c3ccccc23)cc1C(=O)N1CCCCC1`?
NS1 inh: inactive; Vaccinia mCherry: inactive; Pf growth 48h: 9.28µM; VACV Venus inh: inactive; Pf growth 96h: 1.17µM; HCV inh: inactive

Results for COc1ccc(C[C@H]2CN3C(=NC[C@H]3C)N2CCNC(=O)c2ccc(C)c(Br)c2)cc1 ?
NS1 inh: inactive; Vaccinia mCherry: inconclusive; Pf growth 48h: inactive; VACV Venus inh: inactive; Pf growth 96h: 3.7µM; HCV inh: inconclusive

Screening data as filed in PubChem BioAssay.
